Assay outcomes as filed in PubChem.
This is a sample that favours compounds with a hit; in the whole collection about 3.2% have one here.
CDK5 p35 inh – inhibitors of human CDK5/p35 kinase, primary screen, biochemical, single concentration | Recombinant CDK5/p35, ADP-Glo luminescence, 60 min | inhibition, % at 10 µM | 0.01% of 330,000 active | AID 488839, 2010;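 active means highest replicate inhibition of at least 50% and at least 75% of replicates reaching 50%; inconclusive means only one of the two criteria met; inactive means both criteria failed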
Target sequence (Q00535 whole entry, looked up): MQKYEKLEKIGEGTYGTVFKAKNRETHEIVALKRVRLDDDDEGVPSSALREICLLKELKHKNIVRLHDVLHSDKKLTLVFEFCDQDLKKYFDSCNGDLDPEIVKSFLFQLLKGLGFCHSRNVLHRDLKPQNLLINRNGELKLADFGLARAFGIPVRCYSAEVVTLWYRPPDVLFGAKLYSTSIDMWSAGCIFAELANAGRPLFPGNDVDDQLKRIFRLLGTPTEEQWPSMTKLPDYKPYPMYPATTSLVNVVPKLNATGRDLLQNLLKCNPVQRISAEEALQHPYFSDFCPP
Target sequence (Q15078 whole entry, looked up): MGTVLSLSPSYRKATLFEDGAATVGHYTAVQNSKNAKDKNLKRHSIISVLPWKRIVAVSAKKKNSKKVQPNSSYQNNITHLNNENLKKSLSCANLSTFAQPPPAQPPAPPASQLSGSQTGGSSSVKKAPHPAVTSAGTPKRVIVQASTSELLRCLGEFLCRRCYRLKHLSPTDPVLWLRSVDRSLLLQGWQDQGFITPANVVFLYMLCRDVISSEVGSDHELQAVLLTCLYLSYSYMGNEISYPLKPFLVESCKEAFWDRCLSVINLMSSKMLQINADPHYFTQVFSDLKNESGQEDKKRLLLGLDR
Rtt109 HAT inh – inhibitors of C. albicans Rtt109/Vps75 HAT, primary screen, biochemical, ThioGlo CoA-SH fluorescence, plate reader | purified Rtt109/Vps75, 4 h | 0.16% of 330,000 active | Histone acetyltransferase RTT109 (Candida albicans (strain SC5314 / ATCC MYA-2876)), … | inhibition, % at 34.9 µM;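 active means inhibition of at least 50% in every replicate; inconclusive means best replicate reaches 50% inhibition but some replicates fall short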
dFosB activator – activators of delta FosB homodimer, primary screen, biochemical, fluorescence polarization, TAMRA-CDK5 oligo, single point; 0.99% of 340,000 active; activation, % at 25 µM; Protein FosB (Mus musculus), P13346; AID 493131, 2011; purified delta FosB; percent of positive-control signal above neutral wells;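 active means mean activation above about 17%, with every replicate also reaching it, limit read from the data, passing the limit was not always enough; inconclusive means only one of the two conditions met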
SMARCA2 activ – SMARCA2 (BRM) function activators, primary screen, cell-based, luminescence, high throughput | MG213 cells, MMTV-luciferase reporter, dexamethasone, overnight | 1% of 370,000 active | activation, % at 9.1 µM | AID 652017, 2013; in the data active means activation above about 7.8%
Dyrk1A ADPGlo – rat Dyrk1A kinase inhibitors, primary screen, biochemical, single point, plate reader | 0.43% of 310,000 active | inhibition, % at 12.5 µM | AID 504441, 2011 | ADP-Glo luminescence, NFATc1 peptide | Dual specificity tyrosine-phosphorylation-regulated kinase 1A (Rattus norvegicus), Q63470; in the data active means inhibition above about 50%
esBAF inh – Bmi1 luciferase reporter increase in mESCs, primary screen, esBAF inhibitor project, mouse ES cells, Bmi1 luciferase knock-in, single point; 24 h; 100% = twice the neutral-well signal; reporter increase, % at 12.5 µM; 2% of 350,000 active; in the data active means activation above about 40%; inconclusive means no clear call, values can overlap the other calls;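 further: a rise in the Bmi1 reporter signal indicates esBAF inhibition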
Of the large screens only hits and unclear results are named; the others gave an inactive call.

COc1cccc(-c2ccc3n(c2=O)C[C@@H]2[C@@H](CO)[C@H](C(=O)N(C)C)[C@H]3N2CC2CC2)c1	none (no result: CDK5 p35 inh, Rtt109 HAT inh, dFosB activator, SMARCA2 activ, Dyrk1A ADPGlo)
O=C(Nc1ccc(F)cc1)/C(Cl)=C/c1ccccc1	esBAF inh 48
CC(C)C(C(=O)OCC(=O)c1ccc2c(c1)NC(=O)CO2)N1C(=O)c2ccccc2C1=O (stereo unspecified)	dFosB activator 23
S=C(Nc1ccc(Cl)cc1Cl)NC1CCCCC1	esBAF inh 84
Cc1ccc(CSc2nnc(-c3ccccn3)n2N)cc1	none (no result: CDK5 p35 inh, Rtt109 HAT inh, dFosB activator, Dyrk1A ADPGlo, esBAF inh)
CC(=O)c1ccc(NC(=O)c2ccc3nc(C)sc3c2)cc1	esBAF inh 49 (no result: Dyrk1A ADPGlo)
C/C(=N\NC(=O)c1nn(C)cc1Br)c1ccncc1	none (no result: esBAF inh)
Cc1cc(C)c2sc(C)[n+](CCCS(=O)(=O)[O-])c2c1	Rtt109 HAT inh 90.1
COc1ccc(S(=O)(=O)Nc2cccc3c2O[C@@H](CN(C)Cc2ccc(C(F)(F)F)cc2)[C@@H](C)CN([C@@H](C)CO)C3=O)cc1	none (no result: CDK5 p35 inh, Rtt109 HAT inh, dFosB activator, SMARCA2 activ, Dyrk1A ADPGlo)
N#CC1=C(SCC(=O)Nc2ccccc2)NC(=O)CC1c1ccco1 (stereo unspecified)	esBAF inh 79.0
Cc1[nH]c2ccccc2c1/C=C/c1nc2ccccc2c(=O)n1CCO	esBAF inh 37
COCCNc1nc(-c2cc(C)n(CCc3ccc(OC)cc3)c2C)cs1	none
O=C(Nc1cccc(Cl)c1)c1ccc2ncsc2c1	esBAF inh 48.5
C[C@@H]1CN([C@H](C)CO)C(=O)c2cccc(NS(C)(=O)=O)c2O[C@H]1CN(C)S(=O)(=O)c1cccs1	none (no result: CDK5 p35 inh, Rtt109 HAT inh, dFosB activator, SMARCA2 activ, Dyrk1A ADPGlo)
Nc1ccc(Nc2ccncc2[N+](=O)[O-])cc1	Rtt109 HAT inh 50
COc1ccc(-c2nc(C3CCCCC3)no2)cc1OC	esBAF inh 60
CCCc1cc(C(=O)NC2CCCCC2)no1	esBAF inh 43
O=S(=O)(Nc1cccc(-c2ccc(N3CCCCCC3)nn2)c1)c1ccc(C(F)(F)F)cc1	esBAF inh 56
O=C(Nc1cc2c(cc1Cl)OCCCO2)c1ccc(F)cc1	none (no result: esBAF inh)
CCCC#Cc1ccc2c(c1)O[C@@H](CN(C)C(=O)NC(C)C)[C@@H](C)CN([C@H](C)CO)S2(=O)=O	none (no result: CDK5 p35 inh, Rtt109 HAT inh, dFosB activator, SMARCA2 activ, Dyrk1A ADPGlo)
Cc1nc2ccc(NC(=O)c3sccc3C)cc2s1	esBAF inh 46
O=C(N/N=C/c1c[nH]c2ccccc12)c1ccccc1Cl	none
CC(C)NC(=O)Nc1ccc2c(c1)C(=O)N([C@@H](C)CO)C[C@@H](C)[C@H](CN(C)S(=O)(=O)c1cn(C)cn1)O2	none (no result: CDK5 p35 inh, Rtt109 HAT inh, dFosB activator, SMARCA2 activ, Dyrk1A ADPGlo)
COc1ccc(CNC(=O)COC(=O)c2ccc(S(=O)(=O)N3CCCCC3)cc2)cc1	Rtt109 HAT inh 52
Cc1ccc(C)c(NC(=O)CSc2nnc(-c3ccccc3C)o2)c1	none
O=S(=O)(Nc1cccc(-c2ccc(N3CCCCCC3)nn2)c1)c1cccc(F)c1	esBAF inh 66 (no result: CDK5 p35 inh, Dyrk1A ADPGlo)
O=C(OCC(=O)N1CCN(S(=O)(=O)c2ccccc2)CC1)c1ccc([N+](=O)[O-])o1	none
O=C(C[C@H]1CC[C@H](NC(=O)CCN2CCCCC2)[C@H](CO)O1)NCc1ccc(Cl)c(Cl)c1	none (no result: CDK5 p35 inh, Rtt109 HAT inh, dFosB activator, SMARCA2 activ, Dyrk1A ADPGlo)
C[C@H](CO)N1C[C@H](C)[C@H](CN(C)CC2CCOCC2)Oc2ncc(-c3cccc(F)c3)cc2C1=O	none (no result: CDK5 p35 inh, Rtt109 HAT inh, dFosB activator, SMARCA2 activ, Dyrk1A ADPGlo)
C[C@H](CO)N1C[C@H](C)[C@H](CN(C)C(=O)c2ccc(F)cc2)Oc2ncc(C3=CCCC3)cc2C1=O	none (no result: CDK5 p35 inh, Rtt109 HAT inh, dFosB activator, SMARCA2 activ, Dyrk1A ADPGlo)
C[C@@H]1CN([C@@H](C)CO)C(=O)c2cc(-c3ccccc3)cnc2O[C@@H]1CN(C)C(=O)c1ccccc1F	none (no result: CDK5 p35 inh, Rtt109 HAT inh, dFosB activator, SMARCA2 activ, Dyrk1A ADPGlo)
CC1(C)CC(=O)/C(=N/Nc2ccc(Cl)cc2)CO1	esBAF inh 55
Cc1csc(NC(=O)CN2C(=O)COc3ccc(Cl)cc32)n1	dFosB activator 29
Cc1cc(=O)oc2cc(NC(=O)c3cc(F)ccc3F)ccc12	esBAF inh 53
CC1N(C)c2cc(NC(=O)c3ccco3)c(P(=O)(Nc3ccc([N+](=O)[O-])cc3)N3CCOCC3)cc2C1(C)C (stereo unspecified)	dFosB activator inconclusive (no result: esBAF inh)
O=[N+]([O-])c1cccc(CSc2nc3ccccc3[nH]2)c1	none (no result: esBAF inh)
COc1ccc2c(c1)Cc1sc(NC(=O)c3cccs3)nc1-2	esBAF inh 82.7
COc1ccc(-c2cn(CC[C@@H]3CC[C@H](NC(=O)NC(C)C)[C@@H](CO)O3)nn2)cc1	none (no result: CDK5 p35 inh, Rtt109 HAT inh, dFosB activator, SMARCA2 activ, Dyrk1A ADPGlo)
O=C(COC(=O)c1c[nH]c2ccccc12)NC1CCCC1	none
CS(=O)(=O)N1CCc2cc(C(=O)Nc3ccc(Cl)cc3)ccc21	esBAF inh 62.7
O=C(O)/C=C\c1cc2c(cc1[N+](=O)[O-])OCO2	none
CN1CCN(C(=O)C[C@H]2C=C[C@H](NC(=O)Nc3ccccc3F)[C@@H](CO)O2)CC1	none (no result: CDK5 p35 inh, Rtt109 HAT inh, dFosB activator, SMARCA2 activ, Dyrk1A ADPGlo)
CC(SCC(=O)Nc1ccccc1)c1nc2ccccc2c(=O)[nH]1 (stereo unspecified)	none (no result: Dyrk1A ADPGlo, esBAF inh)
CCOC(=O)c1c(C)[nH]c(C(=O)CN2C(=O)C(=O)N(CC(C)C)C2=O)c1C	none (no result: esBAF inh)
Fc1ccc(NC(=S)Nc2ccc(Br)cc2)cc1	Rtt109 HAT inh 54.9
COCCNC(=O)c1ccc2c(c1)nc(C)n2-c1cccc(Cl)c1	none
COc1cc2[nH]cc(C(=O)NCCc3ccccc3)c(=O)c2cc1OC	none
CC(=O)c1cccc(NC(=O)c2cc3ccccn3n2)c1	esBAF inh 54.0
